Data published in PubChem BioAssay (NCI).
Compounds without any hit were thinned out: in the full panel of roughly 83,000, 20% have a hit.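 Note: values are percent growth. 100 is the growth of untreated cells, values between 100 and 0 indicate rising inhibition; between -100 and 0 indicates cell death.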 Activity calls are given as the source filed them. The calls were made as follows: active = growth percent below 10; inactive = the rest.

Tests used:
Experiment in all cases: NCI-60 one-dose screen, 48 h (100 = growth as untreated, 0 = no growth, -100 = all killed)
Conditions in all cases: 10 µM unless noted
NCI-H23 lung = test system: NCI-H23 lung
NCI-H226 lung = test system: NCI-H226 lung
NCI-H322M lung = test system: NCI-H322M lung
HOP-62 NSCLC = test system: HOP-62 NSCLC
NCI-H460 lung = test system: NCI-H460 lung
HOP-92 NSCLC = test system: HOP-92 NSCLC
NCI-H522 lung = test system: NCI-H522 lung
A549/ATCC NSCLC = test system: A549/ATCC NSCLC
786-0 renal = test system: 786-0 renal
DU-145 prostate = test system: DU-145 prostate
K-562 leukemia = test system: K-562 leukemia
MALME-3M melanoma = test system: MALME-3M melanoma
MDA-MB-231 breast = test system: MDA-MB-231 breast
RXF 393 renal = test system: RXF 393 renal
SF-268 CNS = test system: SF-268 CNS
SF-295 CNS = test system: SF-295 CNS
SF-539 CNS = test system: SF-539 CNS
UACC-257 melanoma = test system: UACC-257 melanoma
M14 melanoma = test system: M14 melanoma

Measured: growth

O=C1NC(=S)S/C1=C\N1N=C(c2ccc(Cl)cc2)CC1c1ccc(F)cc1 (stereo not given)
inactive: NCI-H23 lung 91.3% | NCI-H226 lung 83.9% | NCI-H322M lung 99.1% | HOP-62 NSCLC 103% | NCI-H460 lung 95.8% | HOP-92 NSCLC 104% | NCI-H522 lung 76.1% | A549/ATCC NSCLC 84.1% | 786-0 renal 94% | DU-145 prostate 98.5% | K-562 leukemia 59.8% | MALME-3M melanoma 83.7% | MDA-MB-231 breast 80.9% | RXF 393 renal 73.8% | SF-268 CNS 85.9% | SF-295 CNS 92.4% | SF-539 CNS 89.5% | UACC-257 melanoma 107% | M14 melanoma 87.7%

CCN(CC)S(=O)(=O)c1ccc(O)c(NC(=O)c2[nH]c(C)c(C(C)=O)c2CCc2ccc(Cl)cc2)c1
inactive: NCI-H23 lung 19.6% | NCI-H226 lung 62.5% | NCI-H322M lung 54.7% | HOP-62 NSCLC 48.9% | NCI-H460 lung 50.2% | HOP-92 NSCLC 38.2% | NCI-H522 lung 11.9% | A549/ATCC NSCLC 37.2% | 786-0 renal 73.4% | DU-145 prostate 68.4% | K-562 leukemia 29.8% | MALME-3M melanoma 53% | MDA-MB-231 breast 50.6% | RXF 393 renal 91.2% | SF-268 CNS 55.4% | SF-295 CNS 59.3% | SF-539 CNS 64.5% | UACC-257 melanoma 38.3% | M14 melanoma 56.8%

NC(=S)c1csc(CCNC(=O)c2ccccc2)n1
inactive: NCI-H23 lung 100% | NCI-H226 lung 116% | NCI-H322M lung 108% | HOP-62 NSCLC 109% | NCI-H460 lung 109% | HOP-92 NSCLC 97.3% | NCI-H522 lung 106% | A549/ATCC NSCLC 90.1% | 786-0 renal 98.2% | DU-145 prostate 129% | K-562 leukemia 110% | MALME-3M melanoma 125% | MDA-MB-231 breast 107% | RXF 393 renal 128% | SF-268 CNS 111% | SF-295 CNS 96.9% | SF-539 CNS 114% | UACC-257 melanoma 94.2% | M14 melanoma 110%

N#Cc1c(N)n2c(nc1=Nc1ccc([N+](=O)[O-])cc1)sc1cc(Cl)ccc12
active: SF-295 CNS -4.01%
inactive: NCI-H23 lung 79% | NCI-H226 lung 88.4% | NCI-H322M lung 96% | HOP-62 NSCLC 102% | NCI-H460 lung 86.9% | HOP-92 NSCLC 57.6% | NCI-H522 lung 77% | A549/ATCC NSCLC 106% | 786-0 renal 109% | DU-145 prostate 107% | K-562 leukemia 74.4% | MALME-3M melanoma 90.6% | MDA-MB-231 breast 74.5% | RXF 393 renal 114% | SF-268 CNS 95.4% | SF-539 CNS 107% | UACC-257 melanoma 109% | M14 melanoma 105%

Clc1ccc2[nH]c3c(NCCCN4CCOCC4)ncnc3c2c1
inactive: NCI-H23 lung 76.8% | NCI-H226 lung 86.1% | NCI-H322M lung 68.9% | HOP-62 NSCLC 83.5% | NCI-H460 lung 69.3% | HOP-92 NSCLC 67.8% | NCI-H522 lung 90.3% | A549/ATCC NSCLC 80.1% | 786-0 renal 80.3% | DU-145 prostate 87.3% | K-562 leukemia 31.6% | MALME-3M melanoma 93.9% | MDA-MB-231 breast 56.7% | RXF 393 renal 70.5% | SF-268 CNS 99.6% | SF-295 CNS 64.7% | SF-539 CNS 95.4% | UACC-257 melanoma 98.2% | M14 melanoma 73.8%

CC(=[N-])N1CCC[C@@H](Nc2c3ccccc3nc3ccccc23)C1.[Cl][Pt].[NH-]CCC[NH-]
inactive: NCI-H322M lung 44.9% | HOP-62 NSCLC 51.9% | HOP-92 NSCLC 28.7% | 786-0 renal 53.5% | K-562 leukemia 19.2% | MALME-3M melanoma 20.7% | MDA-MB-231 breast 46.9% | SF-268 CNS 62.3% | SF-295 CNS 56.8% | SF-539 CNS 36.9% | UACC-257 melanoma 66.9% | M14 melanoma 65.3%
active: NCI-H23 lung -2.65% | NCI-H226 lung -4.62% | NCI-H460 lung 0.597% | NCI-H522 lung -18.5% | A549/ATCC NSCLC 7.75% | DU-145 prostate 5.94% | RXF 393 renal -24.3%

C[C@@H]1C(=O)N(C[C@H](Cc2ccccc2)N(Cc2ccccc2)Cc2ccccc2)[C@]1(Cc1ccccc1)C(=O)OC(C)(C)C
inactive: NCI-H23 lung 42% | NCI-H226 lung 47.8% | NCI-H322M lung 87.9% | HOP-62 NSCLC 81.6% | NCI-H460 lung 54% | HOP-92 NSCLC 46.3% | NCI-H522 lung 50.9% | A549/ATCC NSCLC 60% | 786-0 renal 72.6% | DU-145 prostate 77.6% | K-562 leukemia 51.6% | MALME-3M melanoma 88% | MDA-MB-231 breast 61.9% | RXF 393 renal 68.5% | SF-268 CNS 69.8% | SF-295 CNS 40.3% | SF-539 CNS 91% | UACC-257 melanoma 45.1% | M14 melanoma 75.4%

Cn1cc(Nc2nccc(-c3ccc(N4CCCC4)c(C#N)c3)n2)cn1
inactive: NCI-H23 lung 63.3% | NCI-H226 lung 78.9% | NCI-H322M lung 52% | HOP-62 NSCLC 25.5% | HOP-92 NSCLC 67% | NCI-H522 lung 22% | A549/ATCC NSCLC 22.6% | 786-0 renal 42.7% | DU-145 prostate 55.7% | MALME-3M melanoma 54.4% | MDA-MB-231 breast 63.9% | RXF 393 renal 43.9% | SF-268 CNS 45.9% | SF-295 CNS 71.3% | SF-539 CNS 43.8% | UACC-257 melanoma 69.6% | M14 melanoma 17.2%
active: NCI-H460 lung 8.94% | K-562 leukemia 9.73%

C=C(C)[C@@H]1CC[C@]2(CN)CC[C@]3(C)[C@H](CC[C@@H]4[C@@]5(C)CCC(N)[C@@](C)(CO)[C@@H]5CC[C@]43C)[C@@H]12 (stereo not given in full)
inactive: NCI-H23 lung 53% | NCI-H226 lung 89.6% | NCI-H322M lung 34.4% | HOP-92 NSCLC 51.7% | RXF 393 renal 58.4% | SF-295 CNS 87.8%
active: HOP-62 NSCLC -89.2% | NCI-H460 lung -75.7% | NCI-H522 lung -77.5% | A549/ATCC NSCLC -82.3% | 786-0 renal -92.9% | DU-145 prostate -38.1% | K-562 leukemia -69.8% | MALME-3M melanoma -85.9% | MDA-MB-231 breast -80.9% | SF-268 CNS -79.5% | SF-539 CNS -72.6% | UACC-257 melanoma -88.7% | M14 melanoma -81.8%

C=C1C(=O)O[C@H]2[C@H]1CC/C(Cn1cc(CNCCc3c[nH]c4ccccc34)nn1)=C\CC[C@@]1(C)O[C@@H]21
active: NCI-H522 lung 3.17%
inactive: NCI-H23 lung 95% | NCI-H226 lung 101% | NCI-H322M lung 86.8% | HOP-62 NSCLC 86.3% | NCI-H460 lung 104% | HOP-92 NSCLC 61.6% | A549/ATCC NSCLC 95.7% | 786-0 renal 99.1% | DU-145 prostate 104% | K-562 leukemia 32% | MALME-3M melanoma 76% | MDA-MB-231 breast 92.4% | RXF 393 renal 85.4% | SF-268 CNS 95.8% | SF-295 CNS 102% | SF-539 CNS 81.1% | UACC-257 melanoma 77.4% | M14 melanoma 84.3%

CN(C)c1ccc(/C=C2\C=C(c3ccccc3)N(CCc3ccccc3)C2=O)cc1
active: HOP-62 NSCLC -14%
inactive: NCI-H23 lung 64.2% | NCI-H226 lung 52.8% | NCI-H322M lung 71.9% | NCI-H460 lung 23.6% | HOP-92 NSCLC 51.2% | NCI-H522 lung 50.6% | A549/ATCC NSCLC 34.8% | 786-0 renal 48.9% | DU-145 prostate 60.4% | K-562 leukemia 90.6% | MALME-3M melanoma 57.7% | MDA-MB-231 breast 84.6% | RXF 393 renal 81.4% | SF-268 CNS 43.8% | SF-295 CNS 53.9% | SF-539 CNS 61.6% | UACC-257 melanoma 76.8% | M14 melanoma 51.7%

Cc1cc(N(CCCNc2ccnc3cc(Cl)ccc23)Cc2ccccn2)nc(N2CCOCC2)n1
inactive: NCI-H23 lung 90.4% | NCI-H226 lung 90.9% | NCI-H322M lung 94.1% | HOP-62 NSCLC 85.2% | NCI-H460 lung 99.7% | HOP-92 NSCLC 66.6% | NCI-H522 lung 74.7% | A549/ATCC NSCLC 86.4% | 786-0 renal 86% | DU-145 prostate 113% | K-562 leukemia 67.8% | MALME-3M melanoma 89.8% | MDA-MB-231 breast 95.2% | RXF 393 renal 77.3% | SF-268 CNS 83.3% | SF-295 CNS 92.9% | SF-539 CNS 91.4% | UACC-257 melanoma 101% | M14 melanoma 95.7%

CCN(CC)N=Nc1nn(C(=O)Nc2ccc(Cc3ccccc3)cc2)c2ccc(Cl)cc12
inactive: NCI-H23 lung 90.4% | NCI-H226 lung 84% | NCI-H322M lung 82.5% | HOP-62 NSCLC 86.9% | NCI-H460 lung 25.7% | HOP-92 NSCLC 102% | NCI-H522 lung 67.3% | A549/ATCC NSCLC 67.7% | 786-0 renal 59.5% | DU-145 prostate 70.5% | K-562 leukemia 22.3% | MALME-3M melanoma 139% | MDA-MB-231 breast 102% | RXF 393 renal 116% | SF-268 CNS 76% | SF-539 CNS 77.7% | UACC-257 melanoma 55.5% | M14 melanoma 22%
active: SF-295 CNS 8.57%

CCCn1nc(-c2ccccc2)c2c(-c3ccccc3)onc2c1=O
inactive: NCI-H23 lung 85.6% | NCI-H226 lung 87.5% | NCI-H322M lung 95.4% | HOP-62 NSCLC 74.2% | NCI-H460 lung 98.1% | HOP-92 NSCLC 75.6% | NCI-H522 lung 62.6% | A549/ATCC NSCLC 89% | 786-0 renal 94.1% | DU-145 prostate 104% | K-562 leukemia 29.1% | MALME-3M melanoma 96.5% | MDA-MB-231 breast 81.6% | RXF 393 renal 90.2% | SF-268 CNS 89.2% | SF-295 CNS 74.3% | SF-539 CNS 85% | UACC-257 melanoma 112% | M14 melanoma 57.2%

Nc1ccc(S(=O)(=O)Nc2ccsc2-c2nc(-c3ccccc3)no2)cc1
inactive: NCI-H23 lung 83.5% | NCI-H226 lung 84.5% | NCI-H322M lung 83.3% | HOP-62 NSCLC 35.8% | NCI-H460 lung 40.1% | HOP-92 NSCLC 62.2% | NCI-H522 lung 30.2% | A549/ATCC NSCLC 42.7% | 786-0 renal 86% | DU-145 prostate 76.5% | K-562 leukemia 13.5% | MALME-3M melanoma 70.5% | MDA-MB-231 breast 61.8% | RXF 393 renal 83.3% | SF-268 CNS 67.2% | SF-295 CNS 69.8% | SF-539 CNS 75.6% | UACC-257 melanoma 67.2% | M14 melanoma 32.1%
